The record followed here is ChEMBL document CHEMBL4513146, “CO-ADD screening of Karazin Kharkiv National University (Ukraine) compounds”.

Results with a measured potency or affinity are listed apart.

The test system of one experiment is Staphylococcus aureus. As to conditions: Concentration 32 ug.mL-1;; ASSAY_TEST Inhibition of Bacterial Growth; detection method Absorption (OD600); MEDIA CAMHB; plate type 384well; NBS; CORNING #3640; time 18 hr.
Broadly, the Inhibition is the relative decrease from the control value, in per cent. `CC(=O)c1cccc(NC(=O)Cn2nc3c(N4CCN(c5ccccc5C)CC4)nccn3c2=O)c1`: the Inhibition is 17.73%. Same read-out and setting: the value for `CC(C)c1nnc2c(SCC(=O)Nc3ccccc3Br)nc3ccccc3n12` was 6.58%; that for `COc1ccc(-c2noc(Cn3nc4ccc(-c5ccccc5)nn4c3=O)n2)cc1OC` was 7.44%; that for `Cc1ccc(Oc2nccn3c(=O)n(CC(=O)Nc4cccc(Cl)c4)nc23)cc1` was -3.9%.

On to `CCOc1ccc(C(=O)CSc2nnc3c(=O)n(-c4ccc(Br)cc4)ccn23)cc1`, for which the Inhibition is given as 15.75%. Same read-out and setting: the value for `CCCCn1c(=O)c2sccc2n2c(SCc3cccc(C(F)(F)F)c3)nnc12` was -1.51%. On the same count and under the same terms, the value for `COc1ccc(CCn2c(=O)c3sccc3n3c(=O)n(CC(=O)c4ccccc4)nc23)cc1OC` was 14.35%; that for `COc1ccc(C)cc1NC(=O)CSc1nc2ccccc2n2cnnc12` was 16.59%; that for `O=C(Cn1nc2n(Cc3ccccc3)c(=O)c3ccccc3n2c1=O)Nc1ccc2c(c1)OCO2` was -3.15%. Still for that read-out and setting: the value for `CCCc1nnc2c(=O)n(CC(=O)Nc3ccc(NC(C)=O)cc3)c3ccccc3n12` was 9.51%; that for `CCOc1ccc(NC(=O)Cn2nc3c(Sc4ccccc4)nccn3c2=O)cc1` was 1.52%.

In a further experiment the test system is Escherichia coli. As to conditions: Concentration 32 ug.mL-1;; ASSAY_TEST Inhibition of Bacterial Growth; detection method Absorption (OD600); MEDIA CAMHB; plate type 384well; NBS; CORNING #3640; time 18 hr.
Take `Cc1ccccc1CN(c1cccc(F)c1)S(=O)(=O)c1ccc2nncn2c1`: the Inhibition is reported as -3.51%.

`COc1cccc(CN(c2cc(C)cc(C)c2)S(=O)(=O)c2cccn3c(C)nnc23)c1`: the Inhibition is recorded as -8.8%. The same measure, in the same setting: the value for `Cc1cccc(Oc2nccn3c(=O)n(CC(=O)N4CCN(c5ccc(F)cc5)CC4)nc23)c1C` was -6.71%; that for `CN(C(=O)Cn1nc2n(Cc3ccco3)c(=O)c3sccc3n2c1=O)c1ccccc1` was -5.3%; that for `Cc1ccc(Sc2ccc3nn(CC(=O)Nc4ccc(Br)c(C)c4)c(=O)n3n2)cc1` was -6%. Same read-out and setting: the value for `Cc1cc2nn(CC(=O)Nc3ccc(F)cc3)c(=O)n2c(Nc2ccccc2C)n1` was 1.51%; that for `Cc1ccc(CNC(=O)Cn2nc3c(Oc4ccccc4C)nccn3c2=O)cc1` was -1.39%; that for `COc1ccc(NC(=O)c2ccc3nn(CC(=O)Nc4ccc(C)c(F)c4)c(=O)n3c2)cc1` was -7.69%.

Take `CCc1nnc2c(S(=O)(=O)N(Cc3cccc(F)c3)c3cccc(C)c3)cccn12`: the Inhibition is -0.95%. Still for that read-out and setting: the value for `C=Cc1ccc(CN(c2ccc(CC)cc2)S(=O)(=O)c2cccn3c(C)nnc23)cc1` was -2.55%; that for `CCc1ccc(N(Cc2ccc(F)cc2)S(=O)(=O)c2cccn3c(CC)nnc23)cc1` was -4.69%.

As for `COC(=O)c1cccc(NC(=O)Cn2nc3c(N4CCC(C)CC4)nccn3c2=O)c1`, the Inhibition was -9.95%.

Take `CSc1cccc(NC(=O)Cn2nc3c(SCc4ccc(Cl)cc4)nccn3c2=O)c1`: the Inhibition was -9.35%. The same measure, in the same setting: then `CCCCn1c(=O)c2sccc2n2c(=O)n(CC(=O)NC(C)C)nc12`, with -3.44%; and `COc1ccc(-c2cc3c4nn(CC(=O)Nc5ccccc5)c(=O)n4ccn3n2)cc1`, with 7.52%; and `O=C(Cn1nc2ccc(SCc3ccc(Cl)cc3)nn2c1=O)NCc1ccccc1`, with -9.37%.

With `Cc1nnc2c(=O)n(CC(=O)Nc3ccc(F)cc3F)c3ccccc3n12`, the Inhibition is on record as -0.32%. In the case of `Cc1ccc(C)c(CSc2nnc3c(=O)n(-c4ccc(F)c(F)c4)ccn23)c1`, the Inhibition is on record as -0.2%. The same measure, in the same setting: the value for `O=c1c2nn(Cc3cccc([N+](=O)[O-])c3)c(=O)n2ccn1-c1ccccc1` was -2.06%; that for `CC(C)c1ccc(NC(=O)Cn2nc3ccc(SCc4ccc(Cl)cc4)nn3c2=O)cc1` was -6.33%. Same read-out and setting: the value for `COc1ccc(-c2cc3c4nn(CC(=O)Nc5ccc(C)cc5)c(=O)n4ccn3n2)cc1` was 1.25%. With `CCc1nnc2c(=O)n(CC(=O)Nc3cccc(C#N)c3)c3ccccc3n12`, the Inhibition was determined as 1.69%.

Take `CC(C)(C)OC(=O)N1CCC(NC(=O)CCc2nnc3ccc(-c4ccccc4)nn23)CC1`: the Inhibition was -5.19%.

For the compound `COc1ccc(NC(=O)C(C)Sc2nnc3c(=O)n(-c4cccc(OC)c4)ccn23)cc1` (centres undefined), the Inhibition is on record as -9.09%. Still for that read-out and setting: then `Cc1ccc(NC(=O)Cn2nc3c4cc(-c5ccc(C)c(C)c5)nn4ccn3c2=O)cc1`, with -1.34%; and `O=c1c2sccc2n2c(=O)n(Cc3cccc(Cl)c3)nc2n1Cc1cccs1`, with -5.83%; and `Cc1cc(C)cc(N(Cc2ccc(F)cc2)S(=O)(=O)c2cccn3c(C)nnc23)c1`, with -9.2%. Same read-out and setting: the value for `Cc1ccccc1Nc1cc(C)n2c(=O)n(CCc3ccccc3)nc2n1` was -1.35%.
